Results on eight compounds are retold here after PubChem BioAssay (NCI).

SMILES strings stand for the structures. The panel holds about 83,000 compounds, 20% with a hit somewhere; the sample as a whole holds those more often.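 Single-dose data. Exposure time 48 hours. Values below 10 considered active.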 A number with no mark means an inactive call. Activity calls are given as the source filed them.

Among the test systems are DU-145 prostate; K-562 leukemia; MALME-3M melanoma; MDA-MB-231 breast; RXF 393 renal; SF-268 CNS; SF-295 CNS; SF-539 CNS; UACC-257 melanoma; M14 melanoma; HCT-15 colon; HT29 colon; SNB-75 CNS; SNB-19 CNS; U251 CNS; PC-3 prostate; SK-MEL-5 melanoma; UACC-62 melanoma; LOX IMVI melanoma; SK-MEL-28 melanoma.
Common to all, as to assay: NCI-60 one-dose screen, 48 h (100 = growth as untreated, 0 = no growth, -100 = all killed)
Holding throughout (conditions): 10 µM unless noted

On to `COc1ccccc1-[n+]1cc(-c2ccc(-c3ccccc3)cc2)n2c1CCCCC2`, for which the growth in the experiment on DU-145 prostate was 20.7%; in the experiment with K-562 leukemia, 10.5%; in the experiment on MALME-3M melanoma, 0.879% (active); with MDA-MB-231 breast, 19.1%; with RXF 393 renal, 15.2%; in the experiment on SF-268 CNS, 21.2%. For the same compound, the growth is -1.81% (active) in the experiment on SF-295 CNS; 18.2% in the experiment with SF-539 CNS; -22.9% (active) with UACC-257 melanoma; 11.1% in the experiment with M14 melanoma; 66% with HCT-15 colon; 1.07% (active) with HT29 colon. The growth with SNB-75 CNS is 16%; with SNB-19 CNS, 11.7%; in the experiment on U251 CNS it was 10.6%; in the experiment with PC-3 prostate it was 1.3% (active); in the experiment with SK-MEL-5 melanoma it was -78.8% (active); in the experiment with UACC-62 melanoma it was 2.5% (active). Besides, the growth in the experiment on LOX IMVI melanoma was 11.3%; in the experiment on SK-MEL-28 melanoma, 27.8%.
`O=C(Nc1ccc(-n2ccc3c(NC(=O)c4ccccc4)nccc32)cc1)c1ccc(N2CCOCC2)c(C(F)(F)F)c1`: the growth was 38.9% in the experiment on DU-145 prostate; 17.4% in the experiment on K-562 leukemia; 55.5% with MALME-3M melanoma; 52.5% in the experiment on MDA-MB-231 breast; -66.5% (active) with RXF 393 renal; 37% in the experiment on SF-268 CNS. Further, the growth was -7.34% (active) in the experiment on SF-295 CNS; 22.6% with SF-539 CNS; 55% in the experiment with UACC-257 melanoma; 29.1% with M14 melanoma; 20% with HCT-15 colon; 2.44% (active) with HT29 colon. Also, the growth with SNB-75 CNS is 23.5%; with SNB-19 CNS it was 44.6%; with U251 CNS, 14.4%; in the experiment on PC-3 prostate, 35.7%; in the experiment on SK-MEL-5 melanoma, 23.7%; with UACC-62 melanoma, 49.4%. Besides, the growth in the experiment on LOX IMVI melanoma is 13.4%; in the experiment on SK-MEL-28 melanoma, 25.3%.
As for `COc1ccc(Cl)cc1Nc1nc(C(F)(F)F)ccc1C(=O)NN`, the growth in the experiment with DU-145 prostate was 40%; in the experiment on K-562 leukemia, 55.7%; with MALME-3M melanoma, 8.85% (active); in the experiment with MDA-MB-231 breast, 5.57% (active); in the experiment with RXF 393 renal, -3.01% (active); in the experiment with SF-268 CNS it was 26.4%. The growth in the experiment with SF-295 CNS was 16.7%; in the experiment on SF-539 CNS it was 31.2%; in the experiment on UACC-257 melanoma, 28.3%; in the experiment on M14 melanoma, 38%; with HCT-15 colon it was 15.8%; in the experiment with HT29 colon, 31.4%. The growth is 15% in the experiment on SNB-75 CNS; 41.7% in the experiment on SNB-19 CNS; 18.4% in the experiment on U251 CNS; 17.2% with PC-3 prostate; 77.5% in the experiment on SK-MEL-5 melanoma; 9.62% (active) with UACC-62 melanoma. The growth was 5.37% (active) in the experiment with LOX IMVI melanoma and 13.4% in the experiment with SK-MEL-28 melanoma.
For the compound `Oc1ccccc1-c1nnc(COc2ccc(Cl)cc2Cl)o1`, the growth was 48.1% in the experiment on DU-145 prostate; 44.5% with K-562 leukemia; 68.3% with MALME-3M melanoma; 48.2% in the experiment on MDA-MB-231 breast; 63.5% in the experiment with RXF 393 renal; 8.59% (active) in the experiment on SF-268 CNS. The growth in the experiment with SF-295 CNS was 47.4%; in the experiment with SF-539 CNS it was 52.1%; in the experiment with UACC-257 melanoma, 58.9%; with M14 melanoma it was 42.5%; with HCT-15 colon, 27.4%; in the experiment on HT29 colon it was 60.3%. Moreover, the growth in the experiment with SNB-75 CNS was 86.6%; with SNB-19 CNS, 53.5%; in the experiment with U251 CNS, 41.5%; in the experiment on PC-3 prostate, 47.8%; in the experiment on SK-MEL-5 melanoma, 32.3%; in the experiment with UACC-62 melanoma, 25.1%. The results for the growth with LOX IMVI melanoma and in the experiment with SK-MEL-28 melanoma were 25.5% and 68.9%, respectively.
For the compound `CC(C)c1ccc(-c2cnc3nonc3n2)cc1`, the growth in the experiment on DU-145 prostate is 30.9%; with K-562 leukemia it was 6.39% (active); in the experiment with MALME-3M melanoma it was 61.2%; with MDA-MB-231 breast, 38.5%; in the experiment on RXF 393 renal, 37.7%; in the experiment with SF-268 CNS it was 62.4%. The growth with SF-295 CNS is 48.9%; with SF-539 CNS it was 14.5%; in the experiment on UACC-257 melanoma, 52%; in the experiment with M14 melanoma, 7.59% (active); in the experiment with HCT-15 colon, 19.3%; with HT29 colon, 29.8%. For the same compound, the growth with SNB-75 CNS is 54.3%; in the experiment on SNB-19 CNS it was 40.7%; in the experiment with U251 CNS it was 65.9%; in the experiment on PC-3 prostate, 19.3%; in the experiment with SK-MEL-5 melanoma, 32.5%; with UACC-62 melanoma, 14.2%. The growth in the experiment with LOX IMVI melanoma was 26.1%; in the experiment with SK-MEL-28 melanoma, 73.9%.
Turning to `COc1cc(C2CC(c3ccc(Cl)cc3)=NN2C(C)=O)ccc1Oc1nc2c(c(=O)n(C)c(=O)n2C)n1C` (stereo not given), the growth is 65.2% in the experiment with DU-145 prostate; 101% with K-562 leukemia; 100% in the experiment on MALME-3M melanoma; 85.8% in the experiment with MDA-MB-231 breast; 86.8% in the experiment with RXF 393 renal; 56.8% in the experiment with SF-268 CNS. The growth with SF-295 CNS was 62.6%; in the experiment on SF-539 CNS it was 102%; with UACC-257 melanoma, -8% (active); in the experiment on M14 melanoma, 67.8%; with HCT-15 colon, 88.5%; with HT29 colon it was 73.8%. Also, the growth in the experiment on SNB-75 CNS is 75%; with SNB-19 CNS it was 59.8%; with U251 CNS, 80.7%; in the experiment with PC-3 prostate it was 75.6%; in the experiment on SK-MEL-5 melanoma it was 55.6%; with UACC-62 melanoma it was 75.9%. Further, the growth was 64.5% with LOX IMVI melanoma and 86.6% with SK-MEL-28 melanoma.
On to `Cc1nc(N)nc2c1CCC(Nc1ccccc1)S2` (stereo not given), for which the growth in the experiment with DU-145 prostate was 106%; with K-562 leukemia, 93.4%; in the experiment on MALME-3M melanoma it was 96.3%; with MDA-MB-231 breast, 106%; with RXF 393 renal, 107%; in the experiment on SF-268 CNS it was 94.7%. Besides, the growth is 104% in the experiment with SF-295 CNS; 96.7% with SF-539 CNS; 101% in the experiment on UACC-257 melanoma; 108% in the experiment on M14 melanoma; 100% with HCT-15 colon; 104% in the experiment with HT29 colon. For the same compound, the growth with SNB-75 CNS was 98.3%; with SNB-19 CNS, 111%; in the experiment on U251 CNS it was 103%; in the experiment with PC-3 prostate, 90.6%; in the experiment on SK-MEL-5 melanoma it was 99.1%; in the experiment with UACC-62 melanoma, 108%. For the same compound, the growth in the experiment on LOX IMVI melanoma is 97%; with SK-MEL-28 melanoma it was 114%.
As for `CCNCCCn1c2c(c3ccc(Cl)cc3c1=O)C(=O)c1cc(OC)cnc1-2`, the growth with DU-145 prostate was -97.4% (active); in the experiment on K-562 leukemia, -84.2% (active); with MALME-3M melanoma, 74.2%; with MDA-MB-231 breast, -72.6% (active); with RXF 393 renal, 8.86% (active); with SF-268 CNS it was -66% (active). The growth in the experiment on SF-295 CNS is 15.5%; in the experiment with SF-539 CNS, 12%; with UACC-257 melanoma, 65.9%; with M14 melanoma, 40%; in the experiment with HCT-15 colon it was -58.2% (active); in the experiment on HT29 colon it was -76.3% (active). Further, the growth was 19.4% in the experiment with SNB-75 CNS; 28.8% in the experiment with SNB-19 CNS; -93.8% (active) with U251 CNS; 40% with PC-3 prostate; 18.3% in the experiment on SK-MEL-5 melanoma; 14.4% in the experiment on UACC-62 melanoma. In addition, the growth with LOX IMVI melanoma was -71.1% (active); in the experiment with SK-MEL-28 melanoma, 70.5%.
